Inconclusive results are not listed. A call without a number means that no potency is given here. Calls of active or inactive are those of the source. Unless noted, calls come from the whole dose curve; as a rule, active = well fitted curve in the direction sought with a large enough effect; inconclusive = small, poorly fitted or top-dose-only effect, or another doubt; inactive = no such curve, though single readings can be large; an effect the other way counts as inactive or inconclusive.
What was measured:
[1] = biological target: DNA repair nuclease/redox regulator APEX1 (Homo sapiens) (UniProt P27695); assay: qHTS Validation Assay for Inhibitors of the Human Apurinic/apyrimidinic Endonuclease 1 (APE1) (AID 1705;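 note: TAMRA fluorescence gain over two minutes as APE1 cuts a quenched THF abasic duplex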)
Outline: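 Endonuclease activity of human APE1 is followed as dequenching when the enzyme incises a tetrahydrofuran abasic site in a short duplex labelled 5'-TAMRA/3'-BHQ-2 (50 nM final), after 15 min enzyme–compound preincubation at room temperature.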

[2] = Counterscreen for APE1 Inhibitors: Fluorescent Dye Displacement Validation Assay (AID 1707)
Outline: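 Assay buffer: Tris-HCl pH7.5 with 50mM NaCl, 2 mM MgCl2, 0.01% Tween-20. Dye 250 nM, duplex 50 nM final. Readout: decrease in ThO endpoint fluorescence, 480 nm excitation, 540 nm emission.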

[3] = qHTS for differential inhibitors of proliferation of Plasmodium falciparum line 7G8 (AID 1815);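 note: parasite growth measured after three days of incubation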; note: potency is the fitted concentration of half-maximal effect
[4] = qHTS for differential inhibitors of proliferation of Plasmodium falciparum line GB4 (AID 1816); conditions: Potency: Plasmodium falciparum GB4 proliferation inhibition;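 note: parasite growth measured after 72 h incubation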; note: potency is the fitted concentration of half-maximal effect
[5] = qHTS for differential inhibitors of proliferation of Plasmodium falciparum line 3D7 (AID 1876); note: potency is the fitted concentration of half-maximal effect
[6] = qHTS for differential inhibitors of proliferation of Plasmodium falciparum line Dd2 (AID 1882); conditions: Potency: Plasmodium falciparum Dd2 proliferation inhibition; note: nearly all actives have a fitted effect of over 65% in size; note: potency is the fitted concentration of half-maximal effect
Outline: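 Dd2-infected erythrocytes (0.3% parasitemia, 2.5% hematocrit final) incubated with compound 72 h at 37 C, 5% CO2; lysed with saponin/Triton buffer containing SYBR Green I, incubated overnight in the dark, then read by fluorescence (485/535 nm). Normalized to 0.29 uM artemisinin and DMSO.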

[7] = biological target: ATP-dependent DNA helicase Q1 (Homo sapiens) (UniProt P46063); assay: qHTS Validation Assay for Inhibitors of RecQ-Like Dna Helicase 1 (RECQ1) (AID 2353)
Outline: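 50 nM RECQ1T1 preincubated 15 min with compound in Tris pH 8.0 buffer with MgCl2, DTT, Tween-20 and 2.5 ug/ml poly(dI-dC); started with 200 nM TAMRA/BHQ-2 forked duplex and 2 mM ATP. Unwinding read as fluorescence (525/598 nm), two reads 2 h apart.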

[8] = Cytometric Cell-Based qHTS for Inhibitors of the mTORC1 Signaling Pathway in MEF (Tsc2-/-, p53-/-) Cells (AID 2660);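 note: Tsc2 and p53 null MEFs carrying empty vector with compound for 24 h; percent of cells above a phospho-rpS6 to PI ratio cutoff in each well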
Outline: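 Cells are plated, treated with compound for 24 hrs at 37 degree Celsius, then fixed, blocked and immunostained for phospho-rpS6 Ser235/236. Propidium iodide counterstain follows. Per-well % positive cells is derived from the PI-normalized phospho-S6 signal.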

[9] = qHTS for differential inhibitors of proliferation of Plasmodium falciparum line W2 (AID 1883); conditions: Potency: Plasmodium falciparum W2 proliferation inhibition;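 note: parasites grown with compound for 72 h before lysis and staining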; note: potency is the fitted concentration of half-maximal effect
[10] = biological target: RecQ-like DNA helicase BLM (Homo sapiens) (UniProt P54132); assay: qHTS Validation Assay for Inhibitors of Bloom's syndrome helicase (BLM) (AID 2364); note: potency is the fitted concentration of half-maximal effect
Outline: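 Forked 20-bp duplex substrate (200 nM, TAMRA/BHQ-2) plus 2 mM ATP added after 15 min compound preincubation with 50 nM enzyme, pH 8.0, poly(dI-dC) 2.5 ug/ml. Strand separation followed by fluorescence (525/598 nm) over 2 h, normalized to enzyme-free and DMSO controls.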

[11] = High Content Imaging Cell-Based qHTS for Inhibitors of the mTORC1 Signaling Pathway in MEF (Tsc2-/-, p53-/-) Cells (AID 2666);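 note: percent of cells scored positive for phospho-rpS6 Ser235/236 immunostaining by imaging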
Outline: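 Cells were plated, dosed with compound after 24 hrs, and incubated another 24 hrs at 37 degree Celsius. Fixed cells were immunostained for phospho-rpS6 Ser235/236 and counterstained, and the normalized signal was scored as % active cells against rapamycin and DMSO controls.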

[12] = biological target: Endonuclease 4 (Escherichia coli (strain K12)) (UniProt P0A6C1); assay: Counterscreen for APE1 Inhibitors: qHTS Validation Assay for Inhibitors of Endonuclease IV (AID 1708)
Outline: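 qHTS concentration-response format; LOPAC1280 tested under APE1-screen conditions. 2 nM enzyme, 15 min compound preincubation at RT, then 50 nM TAMRA/BHQ-2 abasic substrate; kinetic fluorescence read, three reads at 60 s intervals.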

[13] = qHTS for differential inhibitors of proliferation of Plasmodium falciparum line D10 (AID 1877);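 note: parasites grown with compound for 72 h before DNA staining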; note: potency is the fitted concentration of half-maximal effect
[14] = qHTS for differential inhibitors of proliferation of Plasmodium falciparum line HB3 (AID 1886); conditions: Potency: Plasmodium falciparum HB3 proliferation inhibition;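 note: parasites grown with compound for 72 h before SYBR Green readout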; note: potency is the fitted concentration of half-maximal effect
[15] = qHTS Assay for Modulators of Human Peripheral Myelin Protein 22 (PMP22) Expression/Activity (AID 1967; active = well fitted curve in the direction sought with a large enough effect in the signal ratio; the % refers to the signal ratio)
Outline: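 Quantitative HTS in a mouse Schwann cell line expressing dual click beetle luciferases: Pmp22 promoter (green) and control EF-alpha promoter (red). After 24h treatment, corrected green/red signal ratio gave %Activity relative to untreated cells.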

[16] = biological target: Ferritin light chain (Equus caballus) (UniProt P02791); assay: qHTS Validation Assay for Identification of Novel General Anesthetics (AID 2323)
Outline: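 Apoferritin from horse spleen (10 uM) was mixed with 1-aminoanthracene at 50% saturation in PBS, then compounds were added. After 10 min at room temperature, fluorescence was read (ex 380 nm, em 535 nm) and normalized to free-probe and complex controls.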

[17] = qHTS Assay for Lipid Storage Modulators (AID 1519; calls by dose curve); conditions: Drosophila S3 cells, BODIPY lipid droplet/cell ratio, laser cytometry, cells loaded with oleic acid; for activity change, negative = inhibition: at 57.5 µM (top of the series)
Outline: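 Cells seeded at 5,000 per well were treated with compounds over a concentration series and loaded with oleic acid (400 uM, as added). Lipid droplet fluorescence (488 nm excitation, 500-530 nm channel) was read by laser-scanning cytometry and normalized to 20 uM Triacsin C.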

[18] = measured here: cell count channel max response
[19] = measured here: lipid channel max response

Sequence of DNA repair nuclease/redox regulator APEX1 (Homo sapiens) (P27695 whole entry, looked up): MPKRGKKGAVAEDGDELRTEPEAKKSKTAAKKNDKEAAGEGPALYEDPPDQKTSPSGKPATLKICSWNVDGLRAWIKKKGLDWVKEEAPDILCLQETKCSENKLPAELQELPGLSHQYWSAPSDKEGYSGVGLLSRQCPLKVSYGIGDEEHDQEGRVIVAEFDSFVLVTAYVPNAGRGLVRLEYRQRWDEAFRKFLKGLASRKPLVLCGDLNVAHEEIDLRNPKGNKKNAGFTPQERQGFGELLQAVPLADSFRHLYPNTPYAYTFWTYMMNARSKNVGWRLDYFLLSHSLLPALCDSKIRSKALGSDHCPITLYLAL
Sequence of Ferritin light chain (Equus caballus) (P02791 2-175 limits assumed): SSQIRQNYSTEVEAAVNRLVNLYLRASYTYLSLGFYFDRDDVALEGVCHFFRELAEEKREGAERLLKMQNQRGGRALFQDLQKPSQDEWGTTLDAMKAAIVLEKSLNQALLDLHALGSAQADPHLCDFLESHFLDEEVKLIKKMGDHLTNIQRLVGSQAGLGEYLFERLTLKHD
Sequence of ATP-dependent DNA helicase Q1 (Homo sapiens) (P46063 whole entry, looked up): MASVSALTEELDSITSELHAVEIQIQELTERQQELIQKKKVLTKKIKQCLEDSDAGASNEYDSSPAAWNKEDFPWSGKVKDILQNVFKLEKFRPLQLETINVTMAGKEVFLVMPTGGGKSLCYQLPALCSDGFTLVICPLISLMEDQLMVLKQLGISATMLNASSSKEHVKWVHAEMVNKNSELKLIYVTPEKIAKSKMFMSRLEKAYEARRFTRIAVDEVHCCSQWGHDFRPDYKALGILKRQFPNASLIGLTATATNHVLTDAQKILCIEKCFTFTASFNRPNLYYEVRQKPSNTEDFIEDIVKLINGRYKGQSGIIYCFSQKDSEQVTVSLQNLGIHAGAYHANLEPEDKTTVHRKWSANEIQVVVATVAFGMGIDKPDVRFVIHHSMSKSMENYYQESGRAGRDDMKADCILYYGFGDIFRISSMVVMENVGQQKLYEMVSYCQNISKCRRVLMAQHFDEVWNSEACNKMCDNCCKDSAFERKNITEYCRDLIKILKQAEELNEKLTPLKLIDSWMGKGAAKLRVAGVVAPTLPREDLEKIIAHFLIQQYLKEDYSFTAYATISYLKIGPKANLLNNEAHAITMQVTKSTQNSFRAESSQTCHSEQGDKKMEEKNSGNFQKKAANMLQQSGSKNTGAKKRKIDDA
Sequence of RecQ-like DNA helicase BLM (Homo sapiens) (P54132 whole entry, looked up): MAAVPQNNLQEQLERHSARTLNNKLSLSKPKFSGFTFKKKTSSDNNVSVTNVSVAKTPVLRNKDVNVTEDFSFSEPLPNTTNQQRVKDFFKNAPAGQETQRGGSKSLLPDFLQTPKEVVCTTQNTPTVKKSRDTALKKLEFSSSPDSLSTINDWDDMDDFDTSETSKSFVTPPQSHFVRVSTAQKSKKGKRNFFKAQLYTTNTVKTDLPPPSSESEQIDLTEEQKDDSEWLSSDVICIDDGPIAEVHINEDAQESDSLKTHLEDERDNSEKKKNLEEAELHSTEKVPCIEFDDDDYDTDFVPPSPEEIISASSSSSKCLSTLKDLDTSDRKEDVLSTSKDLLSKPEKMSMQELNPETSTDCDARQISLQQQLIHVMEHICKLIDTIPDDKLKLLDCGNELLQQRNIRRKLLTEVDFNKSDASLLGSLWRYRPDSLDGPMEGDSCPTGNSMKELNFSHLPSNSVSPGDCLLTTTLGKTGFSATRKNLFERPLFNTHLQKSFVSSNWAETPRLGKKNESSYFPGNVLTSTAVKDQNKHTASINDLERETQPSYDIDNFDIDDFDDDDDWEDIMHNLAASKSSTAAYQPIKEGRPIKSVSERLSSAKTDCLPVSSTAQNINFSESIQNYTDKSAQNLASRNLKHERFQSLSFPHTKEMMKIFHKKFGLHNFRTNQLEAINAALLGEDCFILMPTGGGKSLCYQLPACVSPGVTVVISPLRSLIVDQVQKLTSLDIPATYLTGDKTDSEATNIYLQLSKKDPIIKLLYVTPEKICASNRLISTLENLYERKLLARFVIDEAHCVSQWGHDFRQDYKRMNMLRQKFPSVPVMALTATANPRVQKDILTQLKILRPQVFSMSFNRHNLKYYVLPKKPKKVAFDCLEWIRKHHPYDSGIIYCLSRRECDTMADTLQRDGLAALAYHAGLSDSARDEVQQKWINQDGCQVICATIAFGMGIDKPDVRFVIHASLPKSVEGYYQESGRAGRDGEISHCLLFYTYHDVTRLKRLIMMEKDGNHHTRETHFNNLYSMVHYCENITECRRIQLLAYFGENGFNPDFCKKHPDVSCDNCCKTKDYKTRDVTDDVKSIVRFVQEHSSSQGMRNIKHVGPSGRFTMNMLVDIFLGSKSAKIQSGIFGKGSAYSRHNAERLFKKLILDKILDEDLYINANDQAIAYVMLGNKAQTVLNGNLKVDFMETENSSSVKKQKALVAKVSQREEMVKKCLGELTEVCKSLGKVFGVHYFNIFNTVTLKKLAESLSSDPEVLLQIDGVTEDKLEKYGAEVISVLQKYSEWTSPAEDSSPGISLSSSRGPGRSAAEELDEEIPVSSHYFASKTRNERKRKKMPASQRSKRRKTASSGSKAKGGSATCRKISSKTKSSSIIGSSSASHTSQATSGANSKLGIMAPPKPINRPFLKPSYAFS

## CN(C)c1nc2c(Br)c(Br)c(Br)c(Br)c2[nH]1
[1]
  Potency: inactive
[2]
  Potency: inactive
[3]
  Potency: inactive
[4]
  Potency: inactive
[5]
  Potency: inactive
[6]
  Potency: inactive
[7]
  Potency: inactive
[8]
  outcome: inactive

## Cc1ccc(O)c(N=Nc2ccccc2)n1
[1]
  Potency: inactive
[2]
  Potency: inactive
[3]
  Potency: 11.2 µM (active)
[4]
  Potency: 12.6 µM (active)
[9]
  Potency: 10 µM (active)
[7]
  Potency: inactive
[10]
  Potency: inactive
[8]
  outcome: inactive
[11]
  Potency: inactive

## O=C1O/C(=C/Br)CCC1c1cccc2ccccc12 (stereo unspecified)
[1]
  Potency: inactive
[2]
  Potency: inactive
[12]
  Potency: inactive
[13]
  Potency: inactive
[6]
  Potency: inactive
[9]
  Potency: 11.2 µM (active)
[14]
  Potency: inactive
[15]
  outcome: inactive
[7]
  Potency: inactive
[8]
  outcome: inactive
[11]
  Potency: inactive

## COc1ccccc1CNCCCCCCNCCCCCCCCNCCCCCCNCc1ccccc1OC
[1]
  Potency: inactive
[2]
  Potency: inactive
[12]
  Potency: inactive
[3]
  Potency: 1.41 µM (active)
[4]
  Potency: 2.24 µM (active)
[5]
  Potency: 0.891 µM (active)
[13]
  Potency: 2.24 µM (active)
[6]
  Potency: 4.47 µM (active)
[9]
  Potency: 1 µM (active)
[14]
  Potency: 2 µM (active)
[16]
  Potency: inactive
[10]
  Potency: 17.8 µM (active)
[8]
  outcome: inactive
[11]
  Potency: inactive

## CC(C)(C)c1ccc(S(=O)(=O)/C=C/C#N)cc1
[1]
  Potency: inactive
[2]
  Potency: inactive
[12]
  Potency: inactive
[3]
  Potency: 10 µM (active)
[4]
  Potency: 14.1 µM (active)
[5]
  Potency: 10 µM (active)
[13]
  Potency: 12.6 µM (active)
[6]
  Potency: 11.2 µM (active)
[9]
  Potency: 7.08 µM (active)
[14]
  Potency: 8.91 µM (active)
[16]
  Potency: inactive
[7]
  Potency: inactive
[8]
  outcome: inactive
[11]
  Potency: inactive

## CCCCCCCCCCCCCCCCCC(=O)OC(CC(=O)O)C[N+](C)(C)C (stereo unspecified)
[1]
  Potency: inactive
[2]
  Potency: inactive
[3]
  Potency: inactive
[4]
  Potency: inactive
[5]
  Potency: inactive
[13]
  Potency: inactive
[6]
  Potency: inactive
[9]
  Potency: inactive
[14]
  Potency: inactive
[7]
  Potency: inactive
[10]
  Potency: inactive
[8]
  outcome: inactive

## O=C1C(SCCO)=C(SCCO)C(=O)c2ccccc21
[1]
  Potency: inactive
[2]
  Potency: inactive
[12]
  Potency: inactive
[3]
  Potency: 3.16 µM (active)
[4]
  Potency: 2 µM (active)
[5]
  Potency: 2.24 µM (active)
[13]
  Potency: 11.2 µM (active)
[6]
  Potency: 6.31 µM (active)
[9]
  Potency: 10 µM (active)
[14]
  Potency: 2 µM (active)
[7]
  Potency: inactive
[10]
  Potency: 28.2 µM (active)
[8]
  outcome: inactive
[11]
  Potency: inactive

## CC12C(=O)OC(=O)C1(C)C1CCC2O1 (stereo unspecified)
[1]
  Potency: inactive
[2]
  Potency: inactive
[12]
  Potency: inactive
[3]
  Potency: 3.98 µM (active)
[4]
  Potency: 4.47 µM (active)
[5]
  Potency: 3.16 µM (active)
[13]
  Potency: 2.24 µM (active)
[6]
  Potency: 4.47 µM (active)
[9]
  Potency: 2.51 µM (active)
[14]
  Potency: 3.98 µM (active)
[16]
  Potency: inactive
[7]
  Potency: inactive

## Oc1cc2c(cc1O)CN(C(=S)NCCc1ccc(Cl)cc1)CCC2
[1]
  Potency: inactive
[2]
  Potency: inactive
[12]
  Potency: inactive
[3]
  Potency: 8.91 µM (active)
[13]
  Potency: 12.6 µM (active)
[6]
  Potency: 8.91 µM (active)
[14]
  Potency: 8.91 µM (active)
[7]
  Potency: inactive
[8]
  outcome: inactive
[11]
  Potency: inactive

## Oc1ccccc1O
[17]
  activity change, negative = inhibition: -4.75% (inactive)
[17]; [18]
  max response: -20.2%
[17]; [19]
  max response: -25.6%
[2]
  Potency: inactive
[16]
  Potency: inactive
[7]
  Potency: inactive
[11]
  Potency: inactive

## CC(COc1ccc(/C=C/c2ccccc2)cc1)[N+](C)(C)C (stereo unspecified)
[1]
  Potency: inactive
[2]
  Potency: inactive
[12]
  Potency: inactive
[3]
  Potency: 7.08 µM (active)
[4]
  Potency: 2.24 µM (active)
[5]
  Potency: 1.26 µM (active)
[13]
  Potency: 2.24 µM (active)
[6]
  Potency: 5.01 µM (active)
[9]
  Potency: 2.82 µM (active)
[14]
  Potency: 2 µM (active)
[16]
  Potency: inactive
[7]
  Potency: inactive
[10]
  Potency: inactive
[8]
  outcome: inactive
[11]
  Potency: inactive

## Nc1nc(Cl)nc2c1ncn2[C@@H]1O[C@H](CO)[C@@H](O)[C@H]1O
[17]
  activity change, negative = inhibition: 5.13% (inactive)
[17]; [18]
  max response: 7.07%
[17]; [19]
  max response: 14%
[8]
  outcome: inactive
[11]
  Potency: inactive

## COc1ccc(NC(=O)/C=C/c2ccc(Cl)cc2)cc1
[1]
  Potency: inactive
[2]
  Potency: inactive
[3]
  Potency: 10 µM (active)
[4]
  Potency: 11.2 µM (active)
[5]
  Potency: 11.2 µM (active)
[13]
  Potency: 8.91 µM (active)
[9]
  Potency: 10 µM (active)
[14]
  Potency: 12.6 µM (active)
[16]
  Potency: inactive
[7]
  Potency: inactive
[8]
  outcome: inactive

## CC(C)(C=O)Cc1cc(C(C)(C)C)c(O)c(C(C)(C)C)c1
[1]
  Potency: inactive
[2]
  Potency: inactive
[3]
  Potency: inactive
[4]
  Potency: inactive
[5]
  Potency: inactive
[13]
  Potency: inactive
[6]
  Potency: inactive
[9]
  Potency: inactive
[14]
  Potency: inactive
[7]
  Potency: inactive
[8]
  outcome: inactive
[11]
  Potency: inactive

## Brc1c(Br)c(Br)c2n[nH]nc2c1Br
[1]
  Potency: inactive
[12]
  Potency: inactive
[3]
  Potency: inactive
[4]
  Potency: inactive
[5]
  Potency: inactive
[13]
  Potency: inactive
[6]
  Potency: inactive
[14]
  Potency: inactive
[15]
  outcome: inactive
[7]
  Potency: inactive
[8]
  outcome: inactive
[11]
  Potency: inactive

From PubChem BioAssay (NCATS)
